± gives the standard deviation of the averaged measurements. Over roughly 33,000 sequences, “E-score (rank enrichment, -0.5 to 0.5)” has its median near -0.0068; the highest 2% begin near 0.24. The entries come from a sample that favours the highest values as a whole.
What follows are sequences tested on muMax20 (Max(13-93) K31hArg/K57hArg, M65Nle) (assay: PBM 8-mer E-score (E-score (rank enrichment, -0.5 to 0.5)); higher = stronger preferential binding).
Experimental: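 Protein binding microarray (universal PBM chip covering all 10-mers in fixed probe flanks) with chemically synthesized human Max(13-93) bHLH-LZ analogs (not full-length Max) bearing noncanonical residues (hArg, Tha, Aib, Nle at 65) and aromatic Cys staples. Read-out per 8-mer (and its reverse complement): E-score (rank-based enrichment, -0.5 to 0.5) and Z-score of median probe intensity.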

Row | Sequence | PBM 8-mer E-score
1 | AGTTACCC | -0.029 ± 0.015
2 | AATTAGCA | 0.159 ± 0.046
3 | CGCATTAA | -0.00237 ± 0.005
4 | GTTCTTGA | 0.0649 ± 0.045
5 | ACTTGATA | 0.242 ± 0.033
6 | ACGCACAA | 0.0465 ± 0.071
7 | AAATACTA | 0.193 ± 0.081
8 | CCACGTGA | 0.43 ± 0.082
9 | ACAGAGGG | -0.155 ± 0.0044
10 | AAAAACCG | 0.0778 ± 0.087
11 | GCGTGATA | 0.174 ± 0.032
12 | CCCCCTCG | -0.0378 ± 0.01
13 | TAATGTGA | 0.262 ± 0.065
14 | CAATACAC | 0.194 ± 0.043
15 | TATGCCCA | -0.151 ± 0.043
16 | GGAAGTAA | 0.207 ± 0.022
17 | ATAATAAT | 0.205 ± 0.05
18 | AACAAGTT | 0.0361 ± 0.093
19 | AGAGCATA | 0.0465 ± 0.086
20 | CCATGCTC | 0.0121 ± 0.13
21 | CAATTTGG | 0.0732 ± 0.059
22 | CTACTCGC | -0.176 ± 0.076

Row | Sequence | PBM 8-mer E-score
23 | AATTGGGC | 0.0726 ± 0.029
24 | ATTAAATA | 0.2 ± 0.025
25 | ACATGTAT | 0.307 ± 0.067
26 | CACGAGCA | -0.159 ± 0.013
27 | GCTTGCAC | -0.252 ± 0.0059
28 | AGTAGCTC | -0.0686 ± 0.0062
29 | ACAACAAG | 0.262 ± 0.017
30 | AGAAGCAA | 0.1 ± 0.028
31 | AAGATGTG | 0.128 ± 0.009
32 | ATGTGGCA | 0.0287 ± 0.095
33 | GTTATACA | 0.195 ± 0.095
34 | ATTAAGTA | 0.24 ± 0.02
35 | AGTGTATC | 0.123 ± 0.049
36 | ATATGCCA | 0.242 ± 0.062
37 | GGGGGACC | -0.296 ± 0.013
38 | GCCACCCC | -0.0921 ± 0.047
39 | GCAATAAC | 0.138 ± 0.014
40 | ACACATTC | -0.0504 ± 0.14
41 | CGTGCTAA | -0.0595 ± 0.097
42 | AGCCGATG | -0.155 ± 0.04
43 | TGTATACA | 0.335 ± 0.051
44 | ACAGCAGG | -0.0464 ± 0.034

Row | Sequence | PBM 8-mer E-score
45 | AAACAATA | 0.234 ± 0.038
46 | CACACGTA | 0.125 ± 0.018
47 | CATATACC | 0.0712 ± 0.07
48 | TTAATAAA | 0.238 ± 0.028
49 | TAATTTGA | 0.0569 ± 0.0096
50 | ACAGAGCC | -0.0681 ± 0.01
51 | ACACGCGA | 0.15 ± 0.0033
52 | ACACAAAA | 0.208 ± 0.055
53 | TCCCCTCA | 0.14 ± 0.1
54 | CATTTATA | 0.175 ± 0.032
55 | GACAATAC | 0.21 ± 0.021
56 | TAATACCA | 0.24 ± 0.014
57 | ATATAAGA | 0.262 ± 0.064
58 | TATCAACA | 0.158 ± 0.054
59 | AACCCATC | -0.108 ± 0.085
60 | CATATTAG | 0.121 ± 0.053
61 | GTACAAGA | 0.119 ± 0.012
62 | CTAATACA | 0.248 ± 0.047
63 | CTTCTACC | 0.00215 ± 0.038
64 | ACACATGG | 0.271 ± 0.06
65 | AAGCGGCG | -0.253 ± 0.0057
66 | AAGCTGTA | 0.111 ± 0.038

Row | Sequence | PBM 8-mer E-score
67 | ACAATAAC | 0.191 ± 0.0039
68 | CATGGCAC | 0.0103 ± 0.037
69 | CTTCGCAC | 0.163 ± 0.037
70 | AAAAAAAT | 0.168 ± 0.066
71 | ATAAAAAA | 0.189 ± 0.02
72 | AGTGAGGG | -0.0244 ± 0.062
73 | TTGTAAAA | 0.24 ± 0.053
74 | GTCCTGAA | -0.111 ± 0.053
75 | GGGTCGAC | -0.00629 ± 0.1
76 | ATACAAGC | 0.243 ± 0.079
77 | CAATAATG | 0.117 ± 0.023
78 | CATATAGG | 0.147 ± 0.0067
79 | AAACACGT | 0.342 ± 0.016
80 | AATAATTA | 0.26 ± 0.072
81 | GATGTTTA | 0.0668 ± 0.12
82 | ATGAATAC | 0.248 ± 0.057
83 | CCACGTTA | 0.246 ± 0.059
84 | AATCACGC | 0.196 ± 0.096
85 | ACATAGTA | 0.0946 ± 0.04
86 | CTTGAAAA | 0.117 ± 0.035

From the supplement of paper PMC12636033
